# Measurements reported in a collection of fitness landscapes (doi:10.1038/s41467-024-54723-y).
# The full ranking holds about 18,000 sequences; the median of “TetR repression strength (sort-seq, GFP reporter)” is about 0.23, and the highest 2% start at about 0.68. This excerpt belongs to a sample that is enriched for the highest values.
# Target: TetR (class B, Tn10) (UniProt P04483)
# Experiment: TetR repression strength (sort-seq, GFP reporter) (relative to tetO2 = 1); higher = stronger repression
# Details: E. coli
# Method in brief: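 Repression strength is the top bin index plus one minus the read-weighted mean bin, relative to the unaltered operator's value. A low-copy library in E. coli SIG10-MAX randomized eight operator positions between a constitutive promoter and sfGFP, with TetR expressed constitutively; cells grew 5 h at 37 °C in LB with 50 µg/mL chloramphenicol and 10^6 were FACS-sorted into 13 bins that were each Illumina-sequenced. Three independent transformations were averaged, keeping only members with ≥30 reads in all replicates and CV ≤0.5.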
# Chain of TetR (class B, Tn10) (P04483 whole entry): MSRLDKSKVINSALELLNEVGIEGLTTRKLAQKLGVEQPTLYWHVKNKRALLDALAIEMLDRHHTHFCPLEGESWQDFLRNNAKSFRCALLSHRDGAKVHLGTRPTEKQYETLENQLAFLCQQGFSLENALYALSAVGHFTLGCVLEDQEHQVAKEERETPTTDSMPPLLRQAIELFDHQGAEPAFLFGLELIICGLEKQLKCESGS
row,Sequence,TetR repression strength
1,TCCCGATCAGTGACCGAGA,0.715
2,TCCCTAGCAGTAGTAGAGA,0.681
3,TCCCCGGCAGTGGTGGAGA,0.25
4,TCCCTTTCAGTGACTGAGA,0.435
5,TCCCTGGTAGTGACAGAGA,1.03
6,TCCCCCCGAGTCGACGAGA,0.239
7,TCCCTGCGAGTAGTCGAGA,0.542
8,TCCCTCCGAGTGCAGGAGA,0.492
9,TCCCCAGCAGTTTCCGAGA,0.275
10,TCCCGGGGAGTCCTCGAGA,0.242
11,TCCCCTTCAGTCCCAGAGA,1.12
12,TCCCAATCAGTGTGTGAGA,0.101
13,TCCCCGAAAGTCATAGAGA,0.452
14,TCCCGGGCAGTACAAGAGA,1.05
15,TCCCGTGTAGTTCTGGAGA,0.189
16,TCCCCTCTAGTGTAAGAGA,0.155
17,TCCCTAAAAGTGGAAGAGA,0.104
18,TCCCCAGTAGTTTGCGAGA,0.202
19,TCCCTTGGAGTGGTAGAGA,0.172
20,TCCCACATAGTATGTGAGA,1.23
21,TCCCCACTAGTAAATGAGA,0.726
22,TCCCTGTCAGTGAGCGAGA,0.341
23,TCCCGGTCAGTGACCGAGA,0.715
24,TCCCGGGCAGTACACGAGA,0.318
25,TCCCTATCAGTACCAGAGA,0.514
26,TCCCCCATAGTCGACGAGA,0.825

row,Sequence,TetR repression strength
1,TCCCACGTAGTCAATGAGA,0.157
2,TCCCAGAAAGTCGGGGAGA,0.0115
3,TCCCTGTCAGTGCCGGAGA,1.03
4,TCCCACTTAGTTGCTGAGA,0.19
5,TCCCTTGGAGTGATAGAGA,0.384
6,TCCCCAGCAGTGAGTGAGA,0.167
7,TCCCTTTCAGTGATTGAGA,0.713
8,TCCCCTTCAGTGAAGGAGA,0.702
9,TCCCTTCCAGTTCTTGAGA,0.472
10,TCCCTATCAGTGAAGGAGA,0.51
11,TCCCGAAGAGTGCTCGAGA,0.813
12,TCCCCTTCAGTAGCGGAGA,0.344
13,TCCCTGTGAGTGGACGAGA,0.227
14,TCCCCCTGAGTAGTAGAGA,0.207
15,TCCCTGTAAGTATGGGAGA,0.174
16,TCCCCACCAGTGGATGAGA,1.05
17,TCCCCTCGAGTGTGTGAGA,0.125
18,TCCCCATTAGTGTACGAGA,0.425
19,TCCCGACTAGTTCGCGAGA,0.367
20,TCCCTTAAAGTGATCGAGA,0.207
21,TCCCGATTAGTCTTTGAGA,0.0932
22,TCCCGTCGAGTTTGAGAGA,0.274
23,TCCCAGCGAGTATGAGAGA,0.0754
24,TCCCGTGGAGTTTCTGAGA,0.0476
25,TCCCCGGAAGTAGGCGAGA,0.186
26,TCCCGGGGAGTTACGGAGA,0.447

row,Sequence,TetR repression strength
1,TCCCACGGAGTCGGCGAGA,0.148
2,TCCCCCACAGTGGATGAGA,0.294
3,TCCCAAGTAGTGGGGGAGA,0.133
4,TCCCAGTCAGTTTGCGAGA,0.167
5,TCCCTATCAGTGGCCGAGA,0.724
6,TCCCCCAGAGTTAACGAGA,0.207
7,TCCCGACCAGTATGCGAGA,0.0346
8,TCCCTATGAGTGGGCGAGA,0.164
9,TCCCTATTAGTGATAGAGA,0.878
10,TCCCGTTAAGTGCGAGAGA,0.109
11,TCCCGGCCAGTTAGAGAGA,0.129
12,TCCCGTGCAGTCGTCGAGA,0.216
13,TCCCATTGAGTTCGGGAGA,0.851
14,TCCCACGGAGTGGTGGAGA,0.11
15,TCCCGGACAGTGCCAGAGA,0.402
16,TCCCTACCAGTCGCGGAGA,0.967
17,TCCCTATTAGTGAGAGAGA,0.631
18,TCCCGATCAGTTAGGGAGA,0.313
19,TCCCTGTCAGTGCTCGAGA,0.534
20,TCCCATCTAGTTGGCGAGA,0.829
21,TCCCTCGTAGTGTTTGAGA,0.362
22,TCCCCGGCAGTCTGGGAGA,0.271
23,TCCCGTATAGTGGGGGAGA,0.0618
24,TCCCATGCAGTTTGGGAGA,1.07
25,TCCCTCTTAGTGTGGGAGA,0.0777
26,TCCCCAAGAGTAAATGAGA,0.368

row,Sequence,TetR repression strength
1,TCCCCACTAGTACGTGAGA,0.363
2,TCCCCTGTAGTAGGGGAGA,0.261
3,TCCCTGCTAGTGAAGGAGA,0.649
4,TCCCTTTCAGTTATAGAGA,0.649
5,TCCCGGTTAGTTAGCGAGA,0.363
6,TCCCATACAGTGAGTGAGA,0.176
7,TCCCTGGGAGTGACAGAGA,0.299
8,TCCCTATCAGTACGTGAGA,0.349
9,TCCCTTTCAGTCCCAGAGA,0.0305
10,TCCCGTCTAGTCTTTGAGA,0.366
11,TCCCGTAGAGTAATGGAGA,0.344
12,TCCCGTTGAGTGTATGAGA,0.181
13,TCCCGGAGAGTTGAGGAGA,0.193
14,TCCCTAAGAGTACTGGAGA,0.401
15,TCCCGGACAGTCCGTGAGA,0.196
16,TCCCTTTTAGTGGTGGAGA,0.212
17,TCCCCGTCAGTGCGGGAGA,0.0283
18,TCCCCTTGAGTTGAGGAGA,0.707
19,TCCCGGAGAGTGTATGAGA,0.188
20,TCCCAGCGAGTGACGGAGA,0.207
21,TCCCGTTGAGTTTCTGAGA,0.744
22,TCCCGTCTAGTGCGTGAGA,0.0665
23,TCCCTTATAGTAGGCGAGA,0.0601
24,TCCCTAGAAGTTTAAGAGA,0.0122
25,TCCCTAGCAGTGGTGGAGA,0.27
26,TCCCTTGCAGTGATCGAGA,0.654

row,Sequence,TetR repression strength
1,TCCCGGGAAGTCTGGGAGA,1.24
2,TCCCGACTAGTTAGTGAGA,0.25
3,TCCCGGAGAGTATAAGAGA,0.289
4,TCCCCAGTAGTCGCTGAGA,0.311
5,TCCCCGCAAGTTGTTGAGA,0.198
6,TCCCTATCAGTGAATGAGA,0.781
7,TCCCTATCAGTTACTGAGA,0.698
8,TCCCCGATAGTCGTGGAGA,0.177
9,TCCCAGCCAGTCGGGGAGA,0.184
10,TCCCGGGCAGTGAAGGAGA,0.251
11,TCCCCTGTAGTGATAGAGA,0.387
12,TCCCCCGTAGTAGGAGAGA,0.197
13,TCCCAGAGAGTAGACGAGA,0.217
14,TCCCTGGTAGTTAGTGAGA,0.141
15,TCCCTTGGAGTTGAGGAGA,0.465
16,TCCCATGGAGTGTAAGAGA,0.236
17,TCCCACACAGTATGTGAGA,0.13
18,TCCCGGTAAGTAGGCGAGA,1.05
19,TCCCCCGGAGTGGGCGAGA,0.111
20,TCCCCTTGAGTATGCGAGA,1.05
21,TCCCTATGAGTTCCAGAGA,1.01
22,TCCCGCGAAGTAAGCGAGA,0.151
23,TCCCTGTCAGTGAGAGAGA,0.444
24,TCCCTGGGAGTTAGAGAGA,0.832
25,TCCCGATCAGTGCAGGAGA,0.299
26,TCCCGGTCAGTGCAGGAGA,0.531
